From PubChem BioAssay AID1159580 (chemical genetic matrix, 2015)
In all, about 5,500 compounds went through this assay and about 2,000 (36%) were called active. Roughly 18% stayed inconclusive and do not appear here. Cut-off read from the data, not from the text of the source: active = normalized growth mostly below about 0.91 (no sharp cut-off); inconclusive = no clear call, values can overlap the other calls; inactive = mostly above about 0.92. The list shows a part of the results.

Experiment: chemical genetic growth profiling, strain panel (AID 1159580);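 note: tested at 20 µM; growth read once vehicle control cultures reached saturation at 30 °C; 1 = growth at the plate median or of vehicle wells; lower values mean less growth of the strain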
Conditions: growth OD

Measured: normalized growth

O=c1cccc2n1CC1CC2CN2CCCC[C@@H]12 (stereo not given in full)
inactive: S. cerevisiae deletion strains, locus YJR043C, strain POL32, stronger effect = lower value 0.982 | S. cerevisiae deletion strains, locus YJR066W, strain TOR1, stronger effect = lower value 0.98 | S. cerevisiae deletion strains, locus YJR075W, strain HOC1, stronger effect = lower value 0.986 | S. cerevisiae deletion strains, locus YKL009W, strain mrt4, stronger effect = lower value 0.977 | S. cerevisiae deletion strains, locus YKL068W, stronger effect = lower value 0.983 | S. cerevisiae deletion strains, locus YKL085W, strain MDH1 (second series), stronger effect = lower value 0.986 | S. cerevisiae deletion strains, locus YKL085W, strain MDH1, stronger effect = lower value 0.986 | S. cerevisiae deletion strains, locus YKL160W, strain elf1, stronger effect = lower value 0.996 | S. cerevisiae deletion strains, locus YKR001C, strain vps1, stronger effect = lower value 1 | S. cerevisiae deletion strains, locus YKR026C, strain gcn3, stronger effect = lower value 0.965 | S. cerevisiae deletion strains, locus YKR091W, strain srl3, stronger effect = lower value 0.978 | S. cerevisiae deletion strains, locus YLL001W, strain dnm1, stronger effect = lower value 0.987 | S. cerevisiae deletion strains, locus YLL026W, stronger effect = lower value 0.976 | S. cerevisiae deletion strains, locus YLL041C, strain sdh2, stronger effect = lower value 0.98 | S. cerevisiae deletion strains, locus YLR027C, strain aat2, stronger effect = lower value 0.984 | S. cerevisiae deletion strains, locus YLR039C, strain RIC1, stronger effect = lower value 1 | S. cerevisiae deletion strains, locus YLR058C, strain SHM2, stronger effect = lower value 0.978 | S. cerevisiae deletion strains, locus YLR102C, strain apc9, stronger effect = lower value 0.982 | S. cerevisiae deletion strains, locus YLR113W, strain HOG1, stronger effect = lower value 0.985 | S. cerevisiae deletion strains, locus YLR221C, strain rsa3, stronger effect = lower value 1 | S. cerevisiae deletion strains, locus YLR258W, strain gsy2, stronger effect = lower value 0.978 | S. cerevisiae deletion strains, locus YLR262C, strain YPT6 (second series), stronger effect = lower value 1.01 | S. cerevisiae deletion strains, locus YLR262C, strain YPT6, stronger effect = lower value 0.955 | S. cerevisiae deletion strains, locus YLR268W, strain sec22, stronger effect = lower value 1.03 | S. cerevisiae deletion strains, locus YLR320W, strain mms22, stronger effect = lower value 0.974 | S. cerevisiae deletion strains, locus YLR330W, strain CHS5, stronger effect = lower value 0.997 | S. cerevisiae deletion strains, locus YLR342W, strain FKS1 (second series), stronger effect = lower value 1.01 | S. cerevisiae deletion strains, locus YLR342W, strain FKS1, stronger effect = lower value 0.975 | S. cerevisiae deletion strains, locus YLR357W, strain rsc2, stronger effect = lower value 0.943 | S. cerevisiae deletion strains, locus YLR370C, strain arc18, stronger effect = lower value 0.989 | S. cerevisiae deletion strains, locus YLR371W, strain rom2, stronger effect = lower value 0.977 | S. cerevisiae deletion strains, locus YLR384C, strain iki3, stronger effect = lower value 0.976 | S. cerevisiae deletion strains, locus YLR418C, strain cdc73, stronger effect = lower value 0.957 | S. cerevisiae deletion strains, locus YML016C, strain PPZ1, stronger effect = lower value 0.991 | S. cerevisiae deletion strains, locus YML032C, strain rad52, stronger effect = lower value 0.987 | S. cerevisiae deletion strains, locus YML120C, strain ndi1, stronger effect = lower value 1.02 | S. cerevisiae deletion strains, locus YML124C, strain tub3, stronger effect = lower value 0.978 | S. cerevisiae deletion strains, locus YMR058W, strain fet3, stronger effect = lower value 0.987 | S. cerevisiae deletion strains, locus YMR078C, strain ctf18, stronger effect = lower value 0.98 | S. cerevisiae deletion strains, locus YMR125W, strain sto1, stronger effect = lower value 0.944 | S. cerevisiae deletion strains, locus YMR129W, stronger effect = lower value 0.987 | S. cerevisiae deletion strains, locus YMR205C, strain PFK2, stronger effect = lower value 0.928 | S. cerevisiae deletion strains, locus YMR223W, strain ubp8, stronger effect = lower value 0.958 | S. cerevisiae deletion strains, locus YMR231W, strain pep5, stronger effect = lower value 0.98 | S. cerevisiae deletion strains, locus YMR263W, strain SAP30, stronger effect = lower value 0.981 | S. cerevisiae deletion strains, locus YMR307W, strain GAS1, stronger effect = lower value 1.04 | S. cerevisiae deletion strains, locus YNL067W, strain RPL9B, stronger effect = lower value 0.989 | S. cerevisiae deletion strains, locus YNL071W, strain lat1, stronger effect = lower value 0.994 | S. cerevisiae deletion strains, locus YNL153C, strain GIM3, stronger effect = lower value 0.993 | S. cerevisiae deletion strains, locus YNL183C, strain NPR1, stronger effect = lower value 0.993 | S. cerevisiae deletion strains, locus YNL209W, strain ssb2, stronger effect = lower value 0.984 | S. cerevisiae deletion strains, locus YNL233W, strain BNI4, stronger effect = lower value 1 | S. cerevisiae deletion strains, locus YNL248C, strain rpa49, stronger effect = lower value 1.01 | S. cerevisiae deletion strains, locus YNL250W, strain rad50, stronger effect = lower value 0.967 | S. cerevisiae deletion strains, locus YNL271C, strain bni1, stronger effect = lower value 0.996 | S. cerevisiae deletion strains, locus YNL298W, strain CLA4, stronger effect = lower value 0.986 | S. cerevisiae deletion strains, locus YNL307C, strain MCK1, stronger effect = lower value 0.981 | S. cerevisiae deletion strains, locus YNL322C, strain KRE1 (second series), stronger effect = lower value 0.976 | S. cerevisiae deletion strains, locus YNR049C, strain mso1, stronger effect = lower value 0.974 | S. cerevisiae deletion strains, locus YNR052C, strain pop2, stronger effect = lower value 0.979 | S. cerevisiae deletion strains, locus YOL006C, strain TOP1, stronger effect = lower value 1.04 | S. cerevisiae deletion strains, locus YOL012C, strain htz1 0.724 | S. cerevisiae deletion strains, locus YOL147C, strain pex11, stronger effect = lower value 0.98 | S. cerevisiae deletion strains, locus YOR001W, strain rrp6, stronger effect = lower value 0.993 | S. cerevisiae deletion strains, locus YOR061W, strain CKA2, stronger effect = lower value 0.962 | S. cerevisiae deletion strains, locus YOR069W, strain VPS5, stronger effect = lower value 0.999 | S. cerevisiae deletion strains, locus YOR070C, strain gyp1, stronger effect = lower value 0.99 | S. cerevisiae deletion strains, locus YOR080W, strain dia2, stronger effect = lower value 0.971 | S. cerevisiae deletion strains, locus YOR083W, strain WHI5, stronger effect = lower value 1.02 | S. cerevisiae deletion strains, locus YOR106W, strain vam3, stronger effect = lower value 0.985 | S. cerevisiae deletion strains, locus YOR136W, strain idh2, stronger effect = lower value 0.973 | S. cerevisiae deletion strains, locus YOR144C, strain elg1, stronger effect = lower value 0.976 | S. cerevisiae deletion strains, locus YOR184W, strain ser1, stronger effect = lower value 0.973 | S. cerevisiae deletion strains, locus YOR231W, strain MKK1, stronger effect = lower value 1.03 | S. cerevisiae deletion strains, locus YOR265W, strain rbl2, stronger effect = lower value 0.968 | S. cerevisiae deletion strains, locus YOR270C, strain vph1, stronger effect = lower value 0.987 | S. cerevisiae deletion strains, locus YOR290C, strain snf2, stronger effect = lower value 0.951 | S. cerevisiae deletion strains, locus YOR316C, strain cot1, stronger effect = lower value 0.976 | S. cerevisiae deletion strains, locus YPL051W, strain arl3, stronger effect = lower value 1 | S. cerevisiae deletion strains, locus YPL078C, strain atp4, stronger effect = lower value 0.999 | S. cerevisiae deletion strains, locus YPL106C, strain sse1, stronger effect = lower value 0.927 | S. cerevisiae deletion strains, locus YPL240C, strain hsp82, stronger effect = lower value 0.994 | S. cerevisiae deletion strains, locus YPL241C, strain CIN2, stronger effect = lower value 0.994 | S. cerevisiae deletion strains, locus YPL256C, strain CLN2, stronger effect = lower value 1.01 | S. cerevisiae deletion strains, locus YPR119W, strain clb2, stronger effect = lower value 0.976 | S. cerevisiae deletion strains, locus YPR141C, strain kar3, stronger effect = lower value 0.97 | S. cerevisiae deletion strains, locus YPR163C, strain tif3, stronger effect = lower value 0.973 | S. cerevisiae deletion strains, locus YPR167C, strain met16, stronger effect = lower value 0.973 | S. cerevisiae deletion strains, strain wtn01, stronger effect = lower value 1.04 | S. cerevisiae strains, strain wild type, stronger effect = lower value 1
